Data published in the supplement of paper PMC7411054.
Structures can show the parent of a compound that is named as a salt.

How the values were obtained:
Conditions in all cases: treatment time: 24 h
A549-ACTB-RAB5A [1] = test: lowest phenotypically active concentration; higher = less potent
Summary of the method: (§1)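 Live-cell features were measured per well and normalised to solvent control wells after fifteen gene-edited A549, HepG2 and WPMY1 reporter lines had been treated for 24 h at 0.3, 1, 3 or 9 µM in four wells each. A condition was deviating when ≥3 of 4 wells sat beyond the 95th percentile of control Euclidean distances. It was reproducible when the median replicate Pearson correlation exceeded the 95th percentile of non-replicates. Phenotypic activity demanded both.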

A549-GM130-SQSTM1 [2] = test: as above
Summary of the method: as §1

A549-TUBA1B-RELA [3] = test: as above
Summary of the method: as §1

A549-ACTB-RAB5A [4] = test: phenotypically active (imaging signature differs from DMSO and reproducible) at any of 0.3-9 uM (binary (1 = active, 0 = inactive)); higher = active
Summary of the method: as §1

A549-CANX-COX4 = test: as above
Summary of the method: as §1

A549-GM130-SQSTM1 [5] = test: as above
Summary of the method: as §1

A549-TP53BP1-CLTA = test: as above
Summary of the method: as §1

A549-TUBA1B-RELA [6] = test: as above
Summary of the method: as §1

HepG2-ACTB-RAB5A [7] = test: as above
Summary of the method: as §1

HepG2-CANX-COX4 = test: as above
Summary of the method: as §1

HepG2-GM130-SQSTM1 = test: as above
Summary of the method: as §1

HepG2-TP53BP1-CLTA = test: as above
Summary of the method: as §1

HepG2-TUBA1B-RELA = test: as above
Summary of the method: as §1

WPMY1-ACTB-RAB5A = test: as above
Summary of the method: as §1

WPMY1-CANX-COX4 = test: as above
Summary of the method: as §1

WPMY1-GM130-SQSTM1 [8] = test: as above
Summary of the method: as §1

WPMY1-TP53BP1-CLTA = test: as above
Summary of the method: as §1

WPMY1-TUBA1B-RELA = test: as above
Summary of the method: as §1

HepG2-ACTB-RAB5A [9] = test: lowest phenotypically active concentration; higher = less potent
Summary of the method: as §1

WPMY1-GM130-SQSTM1 [10] = test: as above
Summary of the method: as §1

Compound | lowest phenotypically active concentration (A549-ACTB-RAB5A [1]) [µM] | lowest phenotypically active concentration (A549-GM130-SQSTM1 [2]) [µM] | lowest phenotypically active concentration (A549-TUBA1B-RELA [3]) [µM] | phenotypically active (A549-ACTB-RAB5A [4]) | phenotypically active (A549-CANX-COX4) | phenotypically active (A549-GM130-SQSTM1 [5]) | phenotypically active (A549-TP53BP1-CLTA) | phenotypically active (A549-TUBA1B-RELA [6]) | phenotypically active (HepG2-ACTB-RAB5A [7]) | phenotypically active (HepG2-CANX-COX4) | phenotypically active (HepG2-GM130-SQSTM1) | phenotypically active (HepG2-TP53BP1-CLTA) | phenotypically active (HepG2-TUBA1B-RELA) | phenotypically active (WPMY1-ACTB-RAB5A) | phenotypically active (WPMY1-CANX-COX4) | phenotypically active (WPMY1-GM130-SQSTM1 [8]) | phenotypically active (WPMY1-TP53BP1-CLTA) | phenotypically active (WPMY1-TUBA1B-RELA) | lowest phenotypically active concentration (HepG2-ACTB-RAB5A [9]) [µM] | lowest phenotypically active concentration (WPMY1-GM130-SQSTM1 [10]) [µM]
CN1c2ccc([N+](=O)[O-])cc2N=C(c2ccc(C(=O)O)cc2)c2cc3c(cc21)C(C)(C)CCC3(C)C | 9 | 9 | 9 | 1 (active) | 0 (inactive) | 1 (active) | 0 (inactive) | 1 (active) | 0 (inactive) | 0 (inactive) | 0 (inactive) | 0 (inactive) | 1 (active) | 0 (inactive) | 0 (inactive) | 0 (inactive) | 0 (inactive) | 0 (inactive) |  | 
COc1cc2c(cc1OC)-c1c/c(=N/c3c(C)cc(C)cc3C)n(C)c(=O)n1CC2 [Trequinsin hydrochloride] | 9 | 9 |  | 1 (active) | 0 (inactive) | 1 (active) | 0 (inactive) | 0 (inactive) | 1 (active) | 1 (active) | 0 (inactive) | 0 (inactive) | 0 (inactive) | 1 (active) | 1 (active) | 1 (active) | 1 (active) | 1 (active) | 9 | 9
O=S(=O)(c1cccc2cnccc12)N1CCNCC1 | 3 |  | 9 | 1 (active) | 0 (inactive) | 0 (inactive) | 1 (active) | 1 (active) | 1 (active) | 1 (active) | 1 (active) | 1 (active) | 1 (active) | 1 (active) | 1 (active) | 1 (active) | 1 (active) | 1 (active) | 9 | 9
Cn1cc(-c2cnc3ccc4ccc(CS(=O)(=O)NCc5ccccn5)cc4c(=O)c3c2)cn1 | 9 |  | 9 | 1 (active) | 0 (inactive) | 0 (inactive) | 0 (inactive) | 1 (active) | 0 (inactive) | 0 (inactive) | 0 (inactive) | 0 (inactive) | 0 (inactive) | 0 (inactive) | 1 (active) | 0 (inactive) | 0 (inactive) | 0 (inactive) |  | 
Nc1cc(N)c(N)cc1N [FAK Inhibitor 14] | 3 | 9 | 3 | 1 (active) | 0 (inactive) | 1 (active) | 0 (inactive) | 1 (active) | 0 (inactive) | 0 (inactive) | 0 (inactive) | 1 (active) | 1 (active) | 1 (active) | 1 (active) | 1 (active) | 1 (active) | 1 (active) |  | 3
Fc1ccccc1Nc1nc2nonc2nc1Nc1ccccc1F | 9 | 3 | 9 | 1 (active) | 0 (inactive) | 1 (active) | 0 (inactive) | 1 (active) | 0 (inactive) | 0 (inactive) | 0 (inactive) | 1 (active) | 1 (active) | 1 (active) | 1 (active) | 0 (inactive) | 0 (inactive) | 0 (inactive) |  | 
CNCC[C@H](Oc1cccc2ccccc12)c1cccs1 [duloxetine] | 9 |  | 9 | 1 (active) | 0 (inactive) | 0 (inactive) | 0 (inactive) | 1 (active) | 0 (inactive) | 0 (inactive) | 0 (inactive) | 0 (inactive) | 0 (inactive) | 0 (inactive) | 0 (inactive) | 0 (inactive) | 0 (inactive) | 0 (inactive) |  | 
CC1CNCCN1S(=O)(=O)c1cccc2cnccc12 (centres undefined) [H-7 dihydrochloride] | 9 | 9 |  | 1 (active) | 0 (inactive) | 1 (active) | 0 (inactive) | 0 (inactive) | 0 (inactive) | 1 (active) | 1 (active) | 0 (inactive) | 1 (active) | 1 (active) | 1 (active) | 1 (active) | 0 (inactive) | 1 (active) |  | 9
COc1ccc(CCc2nc3cc(-c4c(C)noc4C)ccc3n2C[C@H](C)N2CCOCC2)cc1Cl | 3 |  |  | 1 (active) | 0 (inactive) | 0 (inactive) | 0 (inactive) | 0 (inactive) | 1 (active) | 1 (active) | 1 (active) | 1 (active) | 1 (active) | 1 (active) | 0 (inactive) | 1 (active) | 0 (inactive) | 1 (active) | 3 | 9
CC(C)(C)c1ccc(C(O)CCCN2CCC(C(O)(c3ccccc3)c3ccccc3)CC2)cc1 (centres undefined) [terfenadine] | 9 | 3 |  | 1 (active) | 0 (inactive) | 1 (active) | 0 (inactive) | 0 (inactive) | 1 (active) | 0 (inactive) | 0 (inactive) | 0 (inactive) | 1 (active) | 0 (inactive) | 0 (inactive) | 1 (active) | 0 (inactive) | 1 (active) | 3 | 3
Cc1ccc(S(=O)(=O)n2c(N)nc3ccccc32)cc1 | 9 |  |  | 1 (active) | 0 (inactive) | 0 (inactive) | 0 (inactive) | 0 (inactive) | 1 (active) | 0 (inactive) | 0 (inactive) | 0 (inactive) | 0 (inactive) | 0 (inactive) | 0 (inactive) | 0 (inactive) | 0 (inactive) | 0 (inactive) | 9 | 
